High-throughput results: PubChem BioAssay, National Center for Advancing Translational Sciences (NCATS)
IL1B secr inh: qHTS for Inhibitors of Inflammasome Signaling: IL-1-beta AlphaLISA Primary Screen; THP-1 LPS/ATP IL-1B secretion, AlphaLISA, 16 h; hits give low values; activity change, % at 57.5 µM; actives 4.7% (n = 360,000); AID 743279, 2014; in the data active = activity change below about -50%; inconclusive = mostly about -30% to -49%; also: % is scaled to controls: 0 for no effect and ±100 for the full control effect
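Secreted IL-1B measured by AlphaLISA bead assay after 16 h compound exposure of THP-1 cells; compounds (final up to 57.5 uM) added 1 h before LPS (250 ng/mL) and ATP (1.25 mM) stimulation; lower signal means less secretion.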
TDP1 cell noCPT: qHTS for Inhibitors of human tyrosyl-DNA phosphodiesterase 1 (TDP1): qHTS in cells in absence of CPT; DT40 Tdp1-/- hTDP1 cells, no CPT, ATP luminescence, 48 h; actives 15% (n = 420,000); Potency, µM (top dose mostly 46.2 µM), for inactives: at the highest dose activity change, negative = growth inhibition, most hits filed as inhibitors; also: potency is read from the fitted curve at half-maximal effect; % is scaled to controls: 0 for no effect and ±100 for the full control effect; nearly all actives have a fitted effect of over 55% in size
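Growth of hTDP1-complemented DT40 Tdp1-knockout cells is measured by ATP luminescence after at least 48 hr compound exposure at 37 °C, with DMSO substituting for the 20 nM CPT used in the parallel screen.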
ClpP mod: qHTS Assay for Activators of ClpP; Potency, µM (doses to about 57.5 µM), inactives show at the top dose activity change, negative = active; purified B. subtilis ClpP, FRET peptide cleavage, 20 min; actives 1.9% (n = 340,000); active = well fitted falling curve with a large enough effect; inconclusive = small, poorly fitted or top-dose-only effect; inactive = no such curve, though single readings can be large or run the other way; also: potency is read from the fitted curve at half-maximal effect; the source files actives as falling curves though it sought activators and does not explain the sign; nearly all actives have a fitted effect of over 65% in size
Target sequence (P80244 whole entry, looked up): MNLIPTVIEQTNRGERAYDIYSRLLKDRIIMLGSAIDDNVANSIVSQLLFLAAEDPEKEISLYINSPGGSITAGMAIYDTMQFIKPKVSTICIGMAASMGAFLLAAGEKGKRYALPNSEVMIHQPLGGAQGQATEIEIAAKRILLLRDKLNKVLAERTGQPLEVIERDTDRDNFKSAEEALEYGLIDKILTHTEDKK
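ClpP 10 microg/mL final, pH 8 Tris/KCl buffer with BSA, glycerol, Tween-20; compound pinned in; FRET-FV substrate; RT 20 min; Ex320/Em430; ΔFRET vs ADEP 5.8 microM, DMSO, no enzyme.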
DT40 TDP1 CPT: qHTS for Inhibitors of human tyrosyl-DNA phosphodiesterase 1 (TDP1): qHTS in cells in presence of CPT | AID 686979, 2013 | chicken DT40 Tdp1-/-;hTDP1 cells + 20 nM CPT, ATP luminescence, 48 h | Potency, µM (doses to about 46.2 µM), for the others: at the highest dose activity change, negative = growth inhibition, most hits filed as inhibitors | actives 12% (n = 420,000); also: potency is read from the fitted curve at half-maximal effect; % is scaled to controls: 0 for no effect and ±100 for the full control effect; nearly all actives have a fitted effect of over 55% in size
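Chicken DT40 Tdp1-/- cells stably complemented with human TDP1 were seeded at 400 cells/well in medium containing 20 nM camptothecin, exposed to pin-transferred compounds, and grown at 37 °C for at least 48 hr. Viability was read as ATP luminescence.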
DRD3 agonist: qHTS of D3 Dopamine Receptor Agonist: qHTS. max activation, %. D(3) dopamine receptor (Homo sapiens), P35462. actives 0.58% (n = 410,000). D3R DiscoveRx beta-arrestin cells, luminescence, 90 min; in the data active = max activation above about 30%; also: 0% is about no effect
Target sequence (P35462 whole entry, looked up): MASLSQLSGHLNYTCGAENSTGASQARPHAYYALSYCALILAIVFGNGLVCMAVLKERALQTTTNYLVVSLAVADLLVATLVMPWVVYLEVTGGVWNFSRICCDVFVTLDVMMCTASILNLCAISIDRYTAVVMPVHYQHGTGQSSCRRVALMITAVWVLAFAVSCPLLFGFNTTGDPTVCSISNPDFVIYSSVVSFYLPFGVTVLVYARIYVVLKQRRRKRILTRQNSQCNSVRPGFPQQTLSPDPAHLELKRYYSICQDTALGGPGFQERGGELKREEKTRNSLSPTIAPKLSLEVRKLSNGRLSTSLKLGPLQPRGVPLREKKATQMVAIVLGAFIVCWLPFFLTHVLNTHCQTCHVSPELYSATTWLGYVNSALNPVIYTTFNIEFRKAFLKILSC
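Cells at 1500/well, incubated overnight, then treated with pinned compounds (dopamine as control) for 90 min at 37 degrees C. DiscoveRx reagent added for 30 - 60 minutes at room temperature; luminescence read.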
D3 antag: qHTS of D3 Dopamine Receptor Antagonist: qHTS | D3R cells, DiscoveRx beta-arrestin luminescence, antagonist mode; hits give low values | actives 2.5% (n = 360,000) | AID 652054, 2013 | D(3) dopamine receptor (Homo sapiens), P35462 | max response, negative = inhibition, %; in the data active = max response below about -50%; inconclusive = no clear call, values can overlap the other calls; also: % is scaled to controls: 0 for no effect and ±100 for the full control effect
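Cells expressing the human receptor were seeded at 1500 cells/well, incubated overnight at 37 degrees C in 5% CO2, then exposed to library compounds with dopamine controls for 90 minutes at 37 degrees C before luminescent detection.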
Starred values were filed as active, the others as inactive; i = inactive; ? = inconclusive; . = no result shown; [ ] = remark or other dose. Only some compounds are listed: those with a hit (about 21% of all), similar ones and a draw of the others. Unless noted, calls follow the shape of the dose curve; as a rule, active = well fitted inhibition curve with a large enough effect; inconclusive = small, poorly fitted or top-dose-only effect; inactive = flat fitted curve, though single readings scatter.

SMILES	IL1B secr inh	TDP1 cell noCPT	ClpP mod	DT40 TDP1 CPT	DRD3 agonist	D3 antag
Cc1cc([N+](=O)[O-])ccc1-c1ccc(C2Nc3ccccc3C(=O)N2O)o1 (centres undefined)	57.8	23.1µM*	0.2%	23.1µM*	16.9	39.8
CC1=NN(c2nc(-c3ccc(C)cc3)cs2)C(=O)C1N=Nc1ccc2ccccc2c1 (centres undefined)	18.7	?	2.0%	?	-11.0	11.9
CCOC(=O)C(=O)N(C)c1c(CC)nc2c(OCCC3CCCCC3)cccn12	-24.5	18.4µM*	-4.4%	?	-22.2	-84.4*
O=C(N/N=C\c1cc(Br)ccc1O)c1ccc(S(=O)(=O)N2CCCCC2)cc1	91.3	2.91µM*	1.5%	4.11µM*	-9.8	22.1
Cc1ccc2occ(CC(=O)Nc3ccc(S(=O)(=O)N4CCC(C)CC4)cc3)c2c1	.	?	-3.0%	?	8.0	.
CCCCC(C(=O)NC1CCCC1)N(C(=O)c1snc(C(N)=O)c1N)c1ccc(C)cc1 (centres undefined)	-17.1	?	.	18.4µM*	-2.1	-8.8
CCCCOc1cccc(C2c3c(-c4cc(C)ccc4O)n[nH]c3C(=O)N2CCOC)c1 (centres undefined)	.	?	1.5%	?	42.1*	.
CCCCOc1ccc(OC(=O)Nc2cc(Cl)ccc2OC)cc1	0.0	14.6µM*	4.0%	18.4µM*	-0.7	8.5
NS(=O)(=O)c1ccc(NCc2cc(Cl)ccc2OCc2ccc(F)cc2)cc1	-56.7*	?	0.9%	?	-19.1	-21.1
COc1ccc(C(=O)Nc2cccc(NC(=O)c3cccs3)c2)cc1	?	?	1.2%	?	-5.2	7.8
Cc1cccc(C(=O)NCC(c2ccco2)N2CCc3ccccc32)c1 (centres undefined)	-57.8*	14.6µM*	.	?	0.8	2.1
CC(=O)c1cn(CC(=O)Nc2ccc(C)c(C)c2)c2ccccc12	30.1	?	-0.6%	6.6%	7.6	13.7
CN1C(=O)N(CC(=O)N2CCN(c3ncccn3)CC2)C(=O)C12CCCCC2	-8.7	1.9%	.	7.7%	4.1	21.7
N#CCCCCn1ccc(NC(=O)c2ccc(Cl)cc2O)n1	-2.5	-15.1%	-0.9%	6.2%	9.6	5.7
CCOc1cc(/C=N/Nc2cccc(C(=O)O)c2)ccc1OCC(=O)N1CCCCC1	11.1	0.3%	.	5.8%	1.2	11.5
Cn1ncc(Cl)c1C(=O)Nc1cccc(Cl)c1	-19.1	-17.3%	1.7%	-10.2%	0.2	-10.2
COc1ccc(Nc2nc(NCC3CCCO3)nc(N)c2[N+](=O)[O-])cc1 (centres undefined)	-14.8	?	-1.1%	?	5.7	-3.5
COc1ccc(CN2CCCC(C(=O)c3ccc(Cl)cc3)C2)cc1Cn1cccn1 (centres undefined)	-91.6*	?	-0.2%	?	-12.4	-22.0
Cc1nn(-c2ccccc2)c2nc(C(F)F)cc(C(F)F)c12	-14.1	-15.2%	-20.2%	-18.4%	7.6	4.9
O=C(CCNC(=O)C1CCN(S(=O)(=O)c2ccc(F)cc2)CC1)NCc1cccc(Cl)c1	-0.3	-26.4%	1.1%	-5.1%	0.7	-4.2
CCCN(C/C=C/I)C1CCc2cccc(O)c2C1 (centres undefined)	.	14.6µM*	.	?	.	.
Cc1ccc(C(=S)N2CCN(Cc3ccccc3)CC2)s1	?	?	.	?	-10.4	-69.5*
O=c1nc(-c2ccccc2)c2cc(Br)ccc2[nH]1	-24.4	0.231µM*	.	0.326µM*	-2.6	0.7
O=C(NCCC1=CCCCC1)C1CCN(C(=O)c2ccc(Br)cc2)CC1	0.0	?	-1.9%	?	-0.5	-23.0
O=C(Nc1cc(Cl)ccc1O)c1cc2n(n1)C(C(F)(F)F)CC(c1ccc3c(c1)OCO3)N2 (centres undefined)	-86.9*	16.4µM*	-3.8%	23.1µM*	3.6	-16.2
SMILES	IL1B secr inh	TDP1 cell noCPT	ClpP mod	DT40 TDP1 CPT	DRD3 agonist	D3 antag
COc1ccc(-c2cn3cccnc3n2)cc1NC(=O)c1c(F)cccc1F	.	25.9µM*	4.6%	?	0.3	.
Cc1ccc(NS(=O)(=O)c2ccc(-c3cnc(C4CC4)o3)cc2)cc1N(C)C	.	0.731µM*	1.3%	1.03µM*	-15.0	.
CCOc1ccc(C(O)(CCC(C)C)C(CN2CCOCC2)c2ccccc2)cc1 (centres undefined)	-60.1*	20.6µM*	.	?	-1.1	3.4
CN(CCCCCC(=O)/C=N/O)Cc1ccccc1	26.7	-0.3%	-0.3%	-7.5%	-6.3	-5.9
COc1cccc(CC(=O)N(CCC2=CCCCC2)c2c(N)n(Cc3ccccc3)c(=O)[nH]c2=O)c1	12.6	?	-3.3%	2.9%	-12.7	-3.6
Cc1ccc(S(=O)(=O)N(C)C)cc1NC(=O)COc1ccccc1C(=O)Nc1ccccc1	-13.0	9.2µM*	1.1%	13µM*	4.7	21.3
Cn1cnc([N+](=O)[O-])c1Sc1nc2ccccc2[nH]1	-97.3*	18.4µM*	-5.9%	10.3µM*	-19.7	-54.1*
O=S(=O)(c1cccs1)N1CCN(c2nc(-c3cccs3)nc3ccccc23)CC1	.	20µM*	?	?	.	.
O=C1CSC(=S)N1Cc1cccnc1	-83.7*	4.61µM*	-2.3%	4.61µM*	-5.5	0.0
Cc1cc2c(c(-c3cnccn3)c1)OC(CNC(=O)c1cc(Cl)ccc1F)C2 (centres undefined)	.	-14.5%	.	14.2%	.	.
Cc1ccc2nc(COC(=O)c3cnccn3)cc(=O)n2c1	0.0	3.7%	7.8%	3.1%	5.0	-17.6
COc1cccc(NC(=O)C2CCCN(c3nnc(-n4c(C)ccc4C)s3)C2)c1 (centres undefined)	.	13µM*	-1.0%	18.4µM*	-2.8	.
O=C(CNc1ccccc1Cl)Nc1cc(S(=O)(=O)N2CCOCC2)ccc1Cl	-8.1	?	-2.7%	-15.7%	0.4	-9.7
CC(Sc1nc2ccccc2c(=O)n1C)C(=O)Nc1ccc2c(c1)OCCO2 (centres undefined)	22.4	4.11µM*	1.5%	8.2µM*	-5.1	-5.1
CCOC(=O)c1[nH]c(C)c(C(=O)Nc2ccc(C)cc2C)c1C	-8.4	1.3µM*	0.8%	2.31µM*	-5.9	-11.2
Nc1ccc(N2CCCCC2)c(S(=O)(=O)Nc2ccccc2Cl)c1	0.3	-22.2%	.	-3.2%	-5.7	14.2
